Data taken from PubChem BioAssay (EPA / NIEHS).
Records with an inconclusive call do not appear. The source made the active and inactive calls. Rule for the calls, unless noted: active = hit-call score of the fitted dose curve at least 0.9, where 1 is the maximum; inactive = score below 0.9.

Assays:
[1] = ATG_TAL_CIS: Attagene CIS-FACTORIAL HepG2 Assay for human TAL Basal Promoter (AID 2282966); conditions: HepG2 Attagene cis-factorial TAL promoter reporter; actives raise or lower the signal;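 note: background control endpoint measuring basal TAL promoter reporter mRNA not a specific factor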
Method in brief: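 Fluorescence of labelled reporter cDNA fragments, resolved by capillary electrophoresis, gave the readout. Human HepG2 liver cells carried transiently transfected cis-element reporter units and were treated for 24 hours; activity was fitted bidirectionally against DMSO.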

[2] = ATG_TGFb_CIS: Attagene CIS-FACTORIAL HepG2 Assay for human Transforming Growth Factor (TGF) (AID 2282967); conditions: HepG2 Attagene CIS TGFb reporter, mRNA transcription; actives raise or lower the signal
Method in brief: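 Transient MRTU transfection of HepG2 (FuGene 6). Dose 24 h. TriZol RNA, oligo(dT) RT, PCR, 6-FAM primer extension, HpaI cut, CE. Bidirectional fit, DMSO = baseline.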

[3] = ATG_VDRE_CIS: Attagene CIS-FACTORIAL HepG2 Assay for human Vitamin D Receptor Element (VDRE) (AID 2282968); conditions: HepG2 VDRE cis-reporter transcription, actives raise or lower the signal
Method in brief: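 RT-PCR/CE readout of reporter mRNA; HepG2, transient transfection, 24 h dosing; DMSO baseline; bidirectional analysis.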

[4] = molecular target: Estrogen receptor (Homo sapiens) (UniProt P03372); assay: ATG_ERa_TRANS: Attagene TRANS-FACTORIAL HepG2 Assay for human Estrogen Receptor alpha (ERa) (AID 2282970; active = hit-call score of the fitted dose curve at least 0.9, where 1 is the maximum); conditions: HepG2 Attagene TRANS ERa GAL4 reporter, mRNA
Method in brief: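 Human liver HepG2, transient transfection of multiple GAL4-UAS reporter units; TRANS format (exogenous NR-Gal4 chimera). 24 h dosing. Readout: reporter mRNA, RT-PCR, 6-FAM primer extension, HpaI digest, capillary electrophoresis. Positive direction vs DMSO.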

[5] = molecular target: X-box-binding protein 1 (Homo sapiens) (UniProt P17861); assay: ATG_Xbp1_CIS: Attagene CIS-FACTORIAL HepG2 Assay for human X-box Binding Protein 1 (XBP1) (AID 2282972); conditions: HepG2 XBP1 cis-element reporter, Attagene multiplex; actives raise or lower the signal
Method in brief: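 HepG2 cells transiently transfected with multiple cis-element reporter units report endogenous TF activity; 24 h exposure, then reporter mRNA measured by RT-PCR, 6-FAM labelling, HpaI digestion and capillary electrophoresis. Bidirectional fitting versus DMSO.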

[6] = molecular target: Oxysterols receptor LXR-beta (Homo sapiens) (UniProt P55055); assay: ATG_LXRb_TRANS: Attagene TRANS-FACTORIAL HepG2 Assay for human Liver X Receptor beta (LXRb) (AID 2282981; active = hit-call score of the fitted dose curve at least 0.9, where 1 is the maximum); conditions: HepG2 Attagene TRANS GAL4-LXRb reporter, mRNA
Method in brief: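 In this TRANS format, exogenous chimeric NR-Gal4 protein activity, not endogenous factors, drives reporter expression in transfected human HepG2 cells. Exposure lasted 24 h; reporter mRNA was read by fluorescent capillary electrophoresis.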

[7] = molecular target: Hepatocyte nuclear factor 4-alpha (Homo sapiens) (UniProt P41235); assay: ATG_HNF4a_TRANS: Attagene TRANS-FACTORIAL HepG2 Assay for human Hepatocyte Nuclear Factor 4 alpha (HNF4a) (AID 2282982; active = hit-call score of the fitted dose curve at least 0.9, where 1 is the maximum); conditions: HepG2 HNF4a transactivation reporter, mRNA readout
Method in brief: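 Cells used were human HepG2, transiently carrying GAL4-UAS reporter units read out against exogenous NR-GAL4 chimeras. Reporter transcript levels after 24 h dosing were quantified by fluorescent RT-PCR and capillary electrophoresis.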

[8] = ATG_M_06_TRANS: Attagene TRANS-FACTORIAL HepG2 Assay for M06 Transcription Factor (Internal Marker) (AID 2282983; active = hit-call score of the fitted dose curve at least 0.9, where 1 is the maximum); conditions: HepG2 Attagene TRANS M06 internal marker reporter
Method in brief: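 Transfect HepG2 with MRTUs → dose compounds 24 h → isolate RNA, oligo(dT) RT → PCR with reporter primers → 6-FAM primer extension → HpaI digest → CE fragment analysis. Positive direction vs DMSO.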

[9] = molecular target: Transcriptional activator Myb (Homo sapiens) (UniProt P10242); assay: ATG_Myb_CIS: Attagene CIS-FACTORIAL HepG2 Assay for human Myeloblastosis (Myb) Proto-Oncogene Transcription Factor (AID 2282986); conditions: HepG2 Attagene CIS-FACTORIAL Myb reporter transcription; actives raise or lower the signal
Method in brief: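 Using HepG2 liver cells bearing transiently transfected cis-promoter reporter constructs, the assay measures induction or loss of reporter mRNA after 24 hours of dosing. Detection used fluorescently labeled RT-PCR products separated by capillary electrophoresis.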

[10] = molecular target: Nuclear respiratory factor 1 (Homo sapiens) (UniProt Q16656); assay: ATG_NRF1_CIS: Attagene CIS-FACTORIAL HepG2 Assay for human Nuclear Respiratory Factor 1 (NRF1) Orphan Gene (AID 2282987); conditions: HepG2 NRF1 cis-element reporter, Attagene multiplex; actives raise or lower the signal
Method in brief: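 Reporter mRNA induction or loss in HepG2 cells after 24 h dosing; cis-regulated reporter constructs report endogenous transcription-factor activity. Quantified by RT-PCR/capillary electrophoresis fluorescence, DMSO-referenced.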

[11] = molecular target: Steroid hormone receptor ERR1 (Homo sapiens) (UniProt P11474); assay: ATG_ERRa_TRANS: Attagene TRANS-FACTORIAL HepG2 Assay for human Estrogen-Related Receptor alpha (ERRa) (AID 2282971; active = hit-call score of the fitted dose curve at least 0.9, where 1 is the maximum); conditions: HepG2 Attagene TRANS reporter, ERRa transactivation
Method in brief: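 Reporter transcript induction was quantified by RT-PCR and capillary electrophoresis of FAM-labelled, HpaI-cut products after 24 h treatment of HepG2 cells carrying transiently transfected GAL4-UAS reporter units and an exogenous ERRa-Gal4 fusion; activity scored as increase over DMSO.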

[12] = ATG_M_19_TRANS: Attagene TRANS-FACTORIAL HepG2 Assay for M19 Transcription Factor (Internal Marker) (AID 2282974; active = hit-call score of the fitted dose curve at least 0.9, where 1 is the maximum); conditions: HepG2 Attagene TRANS-FACTORIAL M19 internal marker reporter
Method in brief: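 Multiplexed TRANS format: HepG2 liver cells bearing transient GAL4-UAS reporter units, chemical treatment 24 h, reporter transcripts quantified by RT-PCR plus capillary electrophoresis. DMSO defines baseline.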

[13] = ATG_GAL4_TRANS: Attagene TRANS-FACTORIAL HepG2 Assay for GAL4 (Internal Marker) (AID 2282976; active = hit-call score of the fitted dose curve at least 0.9, where 1 is the maximum); conditions: HepG2 Attagene TRANS GAL4 internal marker reporter
Method in brief: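 First, HepG2 cells were transfected with reporter units under GAL4-UAS control. Next, they were treated with chemical for 24 h. Finally, RNA was reverse-transcribed, PCR-amplified, FAM-labelled and resolved by capillary electrophoresis, with induction scored against DMSO.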

[14] = molecular target: Estrogen-related receptor gamma (Homo sapiens) (UniProt P62508); assay: ATG_ERRg_TRANS: Attagene TRANS-FACTORIAL HepG2 Assay for human Estrogen-Related Receptor gamma (ERRg) (AID 2282977; active = hit-call score of the fitted dose curve at least 0.9, where 1 is the maximum;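 note: hits increase reporter signal over DMSO so potencies reflect activators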); conditions: HepG2 Attagene TRANS reporter, ERRg transactivation
Method in brief: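 HepG2 cells transiently transfected with multiplexed GAL4-UAS reporter units driven by chimeric NR-Gal4 proteins; 24 h exposure. Reporter mRNA quantified by RT-PCR, fluorescent labelling, HpaI digestion and capillary electrophoresis; gain of signal vs DMSO.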

[15] = molecular target: Bile acid receptor (Homo sapiens) (UniProt Q96RI1); assay: ATG_FXR_TRANS: Attagene TRANS-FACTORIAL HepG2 Assay for Farnesoid X Receptor (FXR) (AID 2282979; active = hit-call score of the fitted dose curve at least 0.9, where 1 is the maximum;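 note: hits raise reporter mRNA above DMSO so AC50 marks FXR activation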); conditions: HepG2 Attagene TRANS FXR-GAL4 reporter transcription
Method in brief: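 Transient transfection of HepG2 with multiplexed GAL4-UAS reporter units; exogenous FXR-GAL4 chimera. Dose 24 h → TriZol RNA → oligo(dT) RT → PCR, 6-FAM primer extension, HpaI cut → CE. Gain vs DMSO.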

[16] = ATG_M_32_TRANS: Attagene TRANS-FACTORIAL HepG2 Assay for M32 Transcription Factor (Internal Marker) (AID 2282984; active = hit-call score of the fitted dose curve at least 0.9, where 1 is the maximum;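 note: transcript level of a background control reporter unit measured by RT-PCR and capillary electrophoresis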); conditions: HepG2 Attagene TRANS M32 internal marker reporter
Method in brief: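 Human hepatoma HepG2, transient MRTU transfection, 24 h treatment. RNA → RT-PCR → fluorescent primer extension → HpaI digest (2 h, 37 C) → CE. Positive-direction fit vs DMSO.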

[17] = molecular target: Nuclear receptor subfamily 4 group A member 2 (Homo sapiens) (UniProt P43354); assay: ATG_NURR1_TRANS: Attagene TRANS-FACTORIAL HepG2 Assay for human Nuclear Receptor Related Protein 1 (NURR1) (AID 2282985; active = hit-call score of the fitted dose curve at least 0.9, where 1 is the maximum); conditions: HepG2 Attagene TRANS reporter, mRNA readout
Method in brief: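 After 24 h chemical dosing, total RNA from transiently transfected HepG2 cells was reverse-transcribed and reporter cDNA PCR-amplified, FAM-labelled and analysed by capillary electrophoresis. Activity fitted in positive direction, DMSO as negative control.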

[18] = molecular target: Glucocorticoid receptor (Homo sapiens) (UniProt P04150); assay: ATG_GR_TRANS: Attagene TRANS-FACTORIAL HepG2 Assay for human Glucocorticoid Receptor (GR) (AID 2282978; active = hit-call score of the fitted dose curve at least 0.9, where 1 is the maximum;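 note: activators score as hits since higher reporter transcript over DMSO is fitted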); conditions: HepG2 Attagene TRANS GR reporter, mRNA transcription
Method in brief: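 Transiently transfected HepG2 cells express chimeric NR-GAL4 proteins acting on GAL4-UAS reporter units. Compounds are applied for 24 h. mRNA induction over DMSO is measured by capillary electrophoresis.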

[19] = molecular target: Oxysterols receptor LXR-alpha (Homo sapiens) (UniProt Q13133); assay: ATG_LXRa_TRANS: Attagene TRANS-FACTORIAL HepG2 Assay for human Liver X Receptor alpha (LXRa) (AID 2282980; active = hit-call score of the fitted dose curve at least 0.9, where 1 is the maximum); conditions: HepG2 Attagene TRANS reporter, LXRa transactivation
Method in brief: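 Transfect HepG2 with GAL4-UAS multiplex reporter constructs (TRANS format, chimeric receptor-GAL4); treat 24 h; extract RNA, reverse-transcribe, PCR-amplify, FAM-label, HpaI-digest; resolve fragments by capillary electrophoresis. Upward response vs DMSO.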

Measured: AC50

Chain of Glucocorticoid receptor (Homo sapiens) (P04150 whole entry, looked up, the tested form may be a part): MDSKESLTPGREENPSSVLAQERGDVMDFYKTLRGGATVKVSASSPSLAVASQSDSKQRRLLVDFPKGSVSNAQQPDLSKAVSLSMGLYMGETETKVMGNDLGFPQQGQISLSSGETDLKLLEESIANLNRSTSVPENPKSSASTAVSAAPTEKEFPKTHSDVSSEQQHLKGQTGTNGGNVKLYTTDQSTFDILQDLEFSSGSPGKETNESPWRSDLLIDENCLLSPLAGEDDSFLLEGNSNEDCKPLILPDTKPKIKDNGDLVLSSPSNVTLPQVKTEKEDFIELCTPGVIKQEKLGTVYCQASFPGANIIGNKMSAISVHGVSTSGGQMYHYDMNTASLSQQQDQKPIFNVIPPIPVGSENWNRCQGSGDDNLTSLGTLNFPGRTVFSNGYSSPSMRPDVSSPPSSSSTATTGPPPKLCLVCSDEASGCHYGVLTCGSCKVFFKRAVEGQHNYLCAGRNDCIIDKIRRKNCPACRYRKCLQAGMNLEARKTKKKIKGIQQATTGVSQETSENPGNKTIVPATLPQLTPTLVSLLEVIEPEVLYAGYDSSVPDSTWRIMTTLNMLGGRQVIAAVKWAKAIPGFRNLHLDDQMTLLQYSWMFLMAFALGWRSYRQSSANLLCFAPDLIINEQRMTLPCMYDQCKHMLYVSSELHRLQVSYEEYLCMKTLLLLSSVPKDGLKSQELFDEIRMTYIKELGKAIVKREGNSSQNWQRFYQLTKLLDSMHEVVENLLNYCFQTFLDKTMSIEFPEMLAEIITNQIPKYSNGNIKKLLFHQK
Chain of Transcriptional activator Myb (Homo sapiens) (P10242 whole entry, looked up): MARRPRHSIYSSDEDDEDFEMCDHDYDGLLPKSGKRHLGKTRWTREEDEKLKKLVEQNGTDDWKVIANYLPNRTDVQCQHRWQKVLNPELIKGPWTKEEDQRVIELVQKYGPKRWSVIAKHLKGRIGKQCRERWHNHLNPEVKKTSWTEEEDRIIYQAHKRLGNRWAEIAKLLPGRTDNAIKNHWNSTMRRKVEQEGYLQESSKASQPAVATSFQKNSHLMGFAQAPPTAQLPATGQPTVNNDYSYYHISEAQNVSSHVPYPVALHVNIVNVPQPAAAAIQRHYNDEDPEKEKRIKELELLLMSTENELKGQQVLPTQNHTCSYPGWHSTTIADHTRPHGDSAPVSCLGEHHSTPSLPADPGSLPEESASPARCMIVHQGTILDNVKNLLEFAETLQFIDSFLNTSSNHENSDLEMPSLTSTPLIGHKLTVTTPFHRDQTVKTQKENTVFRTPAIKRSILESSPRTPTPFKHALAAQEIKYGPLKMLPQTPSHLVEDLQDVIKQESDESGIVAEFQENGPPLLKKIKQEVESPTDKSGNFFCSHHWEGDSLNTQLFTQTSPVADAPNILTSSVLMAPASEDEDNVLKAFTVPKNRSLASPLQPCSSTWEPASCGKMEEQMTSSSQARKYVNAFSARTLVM
Chain of Bile acid receptor (Homo sapiens) (Q96RI1 whole entry, looked up, the tested form may be a part): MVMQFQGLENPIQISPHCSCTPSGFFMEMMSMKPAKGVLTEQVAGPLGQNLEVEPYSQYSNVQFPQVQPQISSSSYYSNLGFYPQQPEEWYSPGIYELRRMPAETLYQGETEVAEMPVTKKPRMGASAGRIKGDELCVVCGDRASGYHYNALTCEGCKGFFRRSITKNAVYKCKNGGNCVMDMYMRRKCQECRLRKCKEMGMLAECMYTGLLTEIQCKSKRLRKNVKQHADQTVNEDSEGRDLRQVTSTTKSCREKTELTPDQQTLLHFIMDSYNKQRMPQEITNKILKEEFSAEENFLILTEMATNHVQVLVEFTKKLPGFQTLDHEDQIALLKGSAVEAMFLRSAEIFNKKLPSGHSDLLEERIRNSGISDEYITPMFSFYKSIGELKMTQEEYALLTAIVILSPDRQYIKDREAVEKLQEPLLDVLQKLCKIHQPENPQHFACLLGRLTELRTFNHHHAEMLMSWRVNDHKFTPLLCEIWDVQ
Chain of Oxysterols receptor LXR-alpha (Homo sapiens) (Q13133 whole entry, looked up, the tested form may be a part): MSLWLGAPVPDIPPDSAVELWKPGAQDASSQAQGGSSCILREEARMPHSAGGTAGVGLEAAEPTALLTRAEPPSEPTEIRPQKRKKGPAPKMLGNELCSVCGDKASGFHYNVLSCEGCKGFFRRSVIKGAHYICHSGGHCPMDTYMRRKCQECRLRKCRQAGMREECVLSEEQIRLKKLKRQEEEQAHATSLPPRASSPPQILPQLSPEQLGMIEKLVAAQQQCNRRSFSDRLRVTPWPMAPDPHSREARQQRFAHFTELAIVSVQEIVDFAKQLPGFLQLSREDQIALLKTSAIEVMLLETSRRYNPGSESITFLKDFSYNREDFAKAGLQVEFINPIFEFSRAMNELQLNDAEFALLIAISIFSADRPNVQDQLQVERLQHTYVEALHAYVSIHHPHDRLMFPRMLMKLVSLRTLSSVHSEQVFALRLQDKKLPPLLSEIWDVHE
Chain of Nuclear respiratory factor 1 (Homo sapiens) (Q16656 whole entry, looked up): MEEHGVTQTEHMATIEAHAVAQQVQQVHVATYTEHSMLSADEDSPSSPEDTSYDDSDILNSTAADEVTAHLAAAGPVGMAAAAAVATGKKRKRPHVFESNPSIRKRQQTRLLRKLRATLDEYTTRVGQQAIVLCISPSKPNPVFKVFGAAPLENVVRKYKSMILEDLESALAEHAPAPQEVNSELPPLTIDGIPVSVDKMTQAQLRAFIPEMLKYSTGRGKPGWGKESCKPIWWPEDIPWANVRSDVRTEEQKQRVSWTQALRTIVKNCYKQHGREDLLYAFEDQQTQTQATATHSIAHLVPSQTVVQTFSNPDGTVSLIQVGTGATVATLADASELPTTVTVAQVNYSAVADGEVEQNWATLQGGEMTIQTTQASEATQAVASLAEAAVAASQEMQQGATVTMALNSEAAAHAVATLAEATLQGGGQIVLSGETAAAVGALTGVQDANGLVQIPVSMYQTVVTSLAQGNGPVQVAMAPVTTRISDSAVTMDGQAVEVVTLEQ
Chain of Nuclear receptor subfamily 4 group A member 2 (Homo sapiens) (P43354 whole entry, looked up): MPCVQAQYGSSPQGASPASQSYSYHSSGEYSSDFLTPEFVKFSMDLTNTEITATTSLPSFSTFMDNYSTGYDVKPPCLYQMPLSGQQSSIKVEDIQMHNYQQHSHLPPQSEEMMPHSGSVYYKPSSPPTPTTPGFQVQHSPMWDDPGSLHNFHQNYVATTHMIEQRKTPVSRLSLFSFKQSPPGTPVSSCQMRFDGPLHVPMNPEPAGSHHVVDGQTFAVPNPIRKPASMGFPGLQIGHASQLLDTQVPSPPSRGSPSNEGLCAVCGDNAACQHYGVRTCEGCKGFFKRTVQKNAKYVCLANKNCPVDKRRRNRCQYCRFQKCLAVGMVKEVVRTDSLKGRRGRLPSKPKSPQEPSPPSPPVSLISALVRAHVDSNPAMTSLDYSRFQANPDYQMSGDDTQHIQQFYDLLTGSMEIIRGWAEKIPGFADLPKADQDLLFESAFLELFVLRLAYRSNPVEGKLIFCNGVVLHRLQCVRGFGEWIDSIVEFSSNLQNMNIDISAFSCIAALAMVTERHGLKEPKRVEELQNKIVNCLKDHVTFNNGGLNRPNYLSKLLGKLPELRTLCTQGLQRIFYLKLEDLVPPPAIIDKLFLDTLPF
Chain of Estrogen-related receptor gamma (Homo sapiens) (P62508 whole entry, looked up, the tested form may be a part): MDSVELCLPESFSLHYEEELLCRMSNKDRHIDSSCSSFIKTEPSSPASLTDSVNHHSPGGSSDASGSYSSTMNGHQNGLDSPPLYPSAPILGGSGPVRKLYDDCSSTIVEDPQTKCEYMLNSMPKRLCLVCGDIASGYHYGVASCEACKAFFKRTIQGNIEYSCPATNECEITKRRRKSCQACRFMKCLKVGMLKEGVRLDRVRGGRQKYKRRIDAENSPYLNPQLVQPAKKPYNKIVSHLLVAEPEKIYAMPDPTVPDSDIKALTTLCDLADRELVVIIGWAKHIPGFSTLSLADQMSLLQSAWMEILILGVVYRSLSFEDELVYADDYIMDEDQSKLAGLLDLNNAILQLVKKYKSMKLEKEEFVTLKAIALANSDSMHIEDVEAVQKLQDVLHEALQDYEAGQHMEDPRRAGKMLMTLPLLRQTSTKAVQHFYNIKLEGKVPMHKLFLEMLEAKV
Chain of Oxysterols receptor LXR-beta (Homo sapiens) (P55055 whole entry, looked up, the tested form may be a part): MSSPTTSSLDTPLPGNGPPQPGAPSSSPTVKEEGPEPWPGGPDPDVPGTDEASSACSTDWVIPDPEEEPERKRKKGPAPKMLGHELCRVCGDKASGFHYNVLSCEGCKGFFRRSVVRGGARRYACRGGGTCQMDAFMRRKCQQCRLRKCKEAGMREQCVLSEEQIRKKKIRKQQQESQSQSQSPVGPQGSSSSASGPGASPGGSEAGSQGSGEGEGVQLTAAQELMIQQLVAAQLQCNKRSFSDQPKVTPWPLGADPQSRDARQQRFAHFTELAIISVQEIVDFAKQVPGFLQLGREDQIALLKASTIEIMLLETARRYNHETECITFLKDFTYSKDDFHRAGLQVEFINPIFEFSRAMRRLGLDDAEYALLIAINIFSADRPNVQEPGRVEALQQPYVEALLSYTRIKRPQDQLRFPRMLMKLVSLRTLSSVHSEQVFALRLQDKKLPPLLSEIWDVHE
Chain of Hepatocyte nuclear factor 4-alpha (Homo sapiens) (P41235 whole entry, looked up, the tested form may be a part): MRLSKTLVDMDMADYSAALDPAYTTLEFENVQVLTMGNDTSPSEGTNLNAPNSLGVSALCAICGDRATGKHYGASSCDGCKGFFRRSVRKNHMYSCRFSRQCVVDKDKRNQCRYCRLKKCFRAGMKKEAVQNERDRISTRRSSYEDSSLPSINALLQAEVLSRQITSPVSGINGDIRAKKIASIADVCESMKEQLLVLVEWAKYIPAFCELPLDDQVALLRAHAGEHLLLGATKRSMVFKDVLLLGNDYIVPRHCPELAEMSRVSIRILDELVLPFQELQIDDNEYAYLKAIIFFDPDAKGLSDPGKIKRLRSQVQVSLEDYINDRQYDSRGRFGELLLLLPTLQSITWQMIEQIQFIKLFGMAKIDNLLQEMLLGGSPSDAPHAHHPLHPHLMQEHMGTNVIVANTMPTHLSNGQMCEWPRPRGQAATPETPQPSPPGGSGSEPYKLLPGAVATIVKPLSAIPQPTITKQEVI

CC(C)C(C)(C)C(C)(C)C(C)(C)S
active: [3] 6.65 µM | [4] 40.8 µM
inactive: [1] | [2] | [5] | [6] | [7] | [8] | [9] | [10]

CCCC/C=C\CCCCCCCCCC=O
not listed: [4] | [6] | [7] | [8] | [17] | [18] | [19]
inactive: all other assays above

O=c1oc(=O)c2cc3c(=O)oc(=O)c3cc12
not listed: [4] | [6] | [11] | [15] | [18] | [19]
inactive: all other assays above

O=C(Oc1ccccc1)c1ccc(O)cc1
inactive: [1] | [2] | [5] | [12] | [13] | [18] | [8] | [16] | [9] | [10]
active: [3] 159 µM

OC[C@H]1O[C@H](O[C@]2(CCl)O[C@H](CCl)[C@@H](O)[C@@H]2O)[C@H](O)[C@@H](O)[C@H]1Cl
not listed: [4] | [7] | [11] | [14] | [15] | [17]
inactive: all other assays above

NCCCCCCN
not listed: [4] | [8] | [15] | [17] | [18] | [19]
inactive: all other assays above

CCCCCC=CCC(=O)OC
not listed: [4] | [8] | [11] | [14] | [15] | [16]
inactive: all other assays above

CC1(C)C(=O)N(Br)C(=O)N1Cl
not listed: [4] | [6] | [8] | [14] | [15] | [17] | [18] | [19]
inactive: all other assays above

CCCCNC(=O)NS(=O)(=O)c1ccc(C)cc1
not listed: [4] | [7] | [8] | [10] | [11] | [13] | [19]
inactive: all other assays above

CCCCO
not listed: [4] | [6] | [8] | [11] | [14] | [17] | [18] | [19]
inactive: all other assays above

Nc1cc([N+](=O)[O-])ccc1Cl
not listed: [4] | [6] | [7] | [12] | [14] | [17] | [19]
inactive: all other assays above

CCC(C)CCCC(C)(C)O (configuration not stated)
inactive: [1] | [2] | [3] | [5] | [12] | [18] | [19] | [16] | [9]

CCC(=O)OCc1ccccc1
inactive: [1] | [2] | [3] | [5] | [12] | [18] | [19] | [8] | [16] | [9]

CCC(C)(O)CCC=C(C)C (configuration not stated)
inactive: [1] | [2] | [3] | [5] | [12] | [18] | [8] | [16] | [9] | [10]

COC(C(=O)O)c1ccccc1 (configuration not stated)
inactive: [1] | [2] | [3] | [5] | [13] | [7] | [8] | [9] | [10]

O=c1cc(-c2ccccc2)oc2cc(O)cc(O)c12
not listed: [4] | [6] | [7] | [11] | [13] | [14] | [15]
inactive: all other assays above

CCCCOCCOCCOCCOCCO
not listed: [4] | [6] | [11] | [12] | [14] | [15] | [18] | [19]
inactive: all other assays above

O=C1NC(=O)c2ccccc21
inactive: [1] | [2] | [3] | [5] | [13] | [15] | [19] | [8] | [9] | [10]

CC(C)=CCC/C(C)=C/COC=O
not listed: [4] | [11] | [12] | [14] | [15] | [18]
inactive: all other assays above

CCCCCC(CO)CCC (configuration not stated)
inactive: [1] | [2] | [3] | [5] | [12] | [6] | [8] | [9] | [10]

CC(C=O)Cc1ccc(C(C)C)cc1 (configuration not stated)
not listed: [4] | [6] | [11] | [12] | [14] | [15] | [17] | [19]
inactive: all other assays above

CCCCCNCCCCC
inactive: [1] | [2] | [3] | [5] | [13] | [7] | [8] | [9] | [10]

CCCCCCCCCCCCCC(=O)O
not listed: [4] | [6] | [11] | [12] | [18] | [19]
inactive: all other assays above
